# Source: PubChem
# Sampled rows, rich in hits. Any-hit rate of the full collection: about 19%.
# ELG1 DNA repair: blocks ELG1-dependent DNA repair in HEK293T cells | HEK293T ELG1-luciferase reporter, luminescence, 16 h; DNA damage induced by 5-fluorouridine | Potency, µM (highest dose often 46.1 µM), for inactives: at the highest dose activity change, negative = inhibition, actives largely listed as inhibitors | 330,000 tested, 2.3% active; further: potency means the concentration at half of the fitted maximal effect; nearly all actives have a fitted effect of over 55% in size
#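 HEK293T cells expressing luciferase-tagged ELG1 (2,000/well) received 5-Fluorouridine plus compound or DMSO for 16 hr at 37 °C. Luciferase was read by ONE-Glo luminescence after 30 min at room temperature.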
# DT40 TDP1 CPT: growth inhibition of DT40 Tdp1-/-;hTDP1 cells with camptothecin (screen for TDP1 inhibitors) | chicken DT40 Tdp1-/-;hTDP1 cells + 20 nM CPT, ATP luminescence, 48 h | Potency, µM (titrated, usually from 46.2 µM), inactives show at the highest dose activity change, negative = growth inhibition, hits mostly inhibitors | 420,000 tested, 12% active | AID 686979; further: potency means the concentration at half of the fitted maximal effect; nearly all actives have a fitted effect of over 55% in size
#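 Cell growth measured by CellTiter-Glo luminescence after a minimum 48 h, 37 C compound exposure with 20 nM CPT in Tdp1-knockout DT40 cells stably expressing hTDP1, seeded 400/well; qHTS titration format.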
# HT1080 IDH1KD tx: kills HT-1080 cells with IDH1 knockdown; HT-1080 IDH1 knockdown viability, ATP luminescence, 48 h; Potency, µM (top dose mostly 46.1 µM), inactives show at the top dose activity, negative = toxicity, hits mostly cytotoxic; 360,000 tested, 2% active;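 further: potency means the concentration at half of the fitted maximal effect; 0% = DMSO wells and -100% = cell-free medium wells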
#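 After a 2 h attachment period, IDH1KD HT-1080 cells took pin-transferred compound for 48 h at 37 °C; ATP-based luminescence after 10 min room-temperature reagent incubation reported viability.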
# TDP1 cell noCPT: qHTS for Inhibitors of human tyrosyl-DNA phosphodiesterase 1 (TDP1): qHTS in cells in absence of CPT. AID 686978, 2013. Potency, µM (doses to about 46.2 µM), inactives show at the highest dose activity change, negative = growth inhibition, hits mostly inhibitors. DT40 Tdp1-/- hTDP1 cells, no CPT, ATP luminescence, 48 h. 420,000 tested, 15% active; further: potency means the concentration at half of the fitted maximal effect; nearly all actives have a fitted effect of over 55% in size
#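 Chicken DT40 Tdp1-/- cells complemented with human TDP1, screened without camptothecin (DMSO vehicle only), 400 cells/well. Compounds pin-transferred, cells incubated at 37 °C for at least 48 hr. Growth read as ATP-dependent luminescence (CellTiter-Glo, 30 min at RT).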
# HT1080NT lethal: kills 2HG-producing HT-1080-NT fibrosarcoma cells. HT-1080-NT fibrosarcoma viability, CellTiter-Glo ATP luminescence, 48 h. Potency, µM (doses to about 46.1 µM), for inactives: top-dose activity, negative = less viability, usual class: cytotoxic. 360,000 tested, 1.6% active;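 further: NT is the 2HG producing partner of a matched IDH1 knockdown line; potency means the concentration at half of the fitted maximal effect; 0% = DMSO-treated cells and -100% = media-only wells without cells; nearly all actives have a fitted effect of over 55% in size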
#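 Luminescent CellTiter-Glo readout after 48 hours of compound exposure at 37 degrees C defined viability of HT-1080-NT cells. Activity was normalized to DMSO wells and cell-free media wells; concentration-response curves were fitted and assigned curve classes.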
# IL-1B inflam inh: blocks inflammasome-driven IL-1 beta release | THP-1 LPS/ATP IL-1B secretion, AlphaLISA, 16 h; active compounds read low | activity change, % at 57.5 µM | 360,000 tested, 4.7% active | AID 743279; in the data active means activity change below about -50%; inconclusive means mostly about -30% to -49%
#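 THP-1 cells pretreated 1 hr with compounds (up to 57.5 uM final), then stimulated with LPS (250 ng/mL final) plus ATP (1.25 mM final); secreted IL-1B measured by AlphaLISA after 16 hr, decreased signal indicating inhibition.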
# ELG1 FLuc counter: luciferase inhibition in cell-free luciferin readout for ELG1 hits. 350 tested, 3% active. shares compounds with ELG1 DNA repair. cell-free firefly luciferase luminescence counter-screen, ViewLux. Potency, µM (titrated, usually from 46.1 µM), inactives show top-dose activity change, negative = inhibition, most hits filed as inhibitors; further: potency means the concentration at half of the fitted maximal effect
# ELG1 Luc conf: confirmation of human ELG1-dependent DNA repair inhibitors | shares compounds with ELG1 DNA repair | HEK293T ELG1-luciferase levels, luminescence; cells co-treated with 5-fluorouridine | Potency, µM (series often up to 46.1 µM), for inactives: top-dose activity change, negative = inhibition, hits mostly inhibitors | 670 tested, 68% active; further: potency means the concentration at half of the fitted maximal effect; nearly all actives have a fitted effect of over 55% in size
# Target sequence (Q96QE3 whole entry, looked up): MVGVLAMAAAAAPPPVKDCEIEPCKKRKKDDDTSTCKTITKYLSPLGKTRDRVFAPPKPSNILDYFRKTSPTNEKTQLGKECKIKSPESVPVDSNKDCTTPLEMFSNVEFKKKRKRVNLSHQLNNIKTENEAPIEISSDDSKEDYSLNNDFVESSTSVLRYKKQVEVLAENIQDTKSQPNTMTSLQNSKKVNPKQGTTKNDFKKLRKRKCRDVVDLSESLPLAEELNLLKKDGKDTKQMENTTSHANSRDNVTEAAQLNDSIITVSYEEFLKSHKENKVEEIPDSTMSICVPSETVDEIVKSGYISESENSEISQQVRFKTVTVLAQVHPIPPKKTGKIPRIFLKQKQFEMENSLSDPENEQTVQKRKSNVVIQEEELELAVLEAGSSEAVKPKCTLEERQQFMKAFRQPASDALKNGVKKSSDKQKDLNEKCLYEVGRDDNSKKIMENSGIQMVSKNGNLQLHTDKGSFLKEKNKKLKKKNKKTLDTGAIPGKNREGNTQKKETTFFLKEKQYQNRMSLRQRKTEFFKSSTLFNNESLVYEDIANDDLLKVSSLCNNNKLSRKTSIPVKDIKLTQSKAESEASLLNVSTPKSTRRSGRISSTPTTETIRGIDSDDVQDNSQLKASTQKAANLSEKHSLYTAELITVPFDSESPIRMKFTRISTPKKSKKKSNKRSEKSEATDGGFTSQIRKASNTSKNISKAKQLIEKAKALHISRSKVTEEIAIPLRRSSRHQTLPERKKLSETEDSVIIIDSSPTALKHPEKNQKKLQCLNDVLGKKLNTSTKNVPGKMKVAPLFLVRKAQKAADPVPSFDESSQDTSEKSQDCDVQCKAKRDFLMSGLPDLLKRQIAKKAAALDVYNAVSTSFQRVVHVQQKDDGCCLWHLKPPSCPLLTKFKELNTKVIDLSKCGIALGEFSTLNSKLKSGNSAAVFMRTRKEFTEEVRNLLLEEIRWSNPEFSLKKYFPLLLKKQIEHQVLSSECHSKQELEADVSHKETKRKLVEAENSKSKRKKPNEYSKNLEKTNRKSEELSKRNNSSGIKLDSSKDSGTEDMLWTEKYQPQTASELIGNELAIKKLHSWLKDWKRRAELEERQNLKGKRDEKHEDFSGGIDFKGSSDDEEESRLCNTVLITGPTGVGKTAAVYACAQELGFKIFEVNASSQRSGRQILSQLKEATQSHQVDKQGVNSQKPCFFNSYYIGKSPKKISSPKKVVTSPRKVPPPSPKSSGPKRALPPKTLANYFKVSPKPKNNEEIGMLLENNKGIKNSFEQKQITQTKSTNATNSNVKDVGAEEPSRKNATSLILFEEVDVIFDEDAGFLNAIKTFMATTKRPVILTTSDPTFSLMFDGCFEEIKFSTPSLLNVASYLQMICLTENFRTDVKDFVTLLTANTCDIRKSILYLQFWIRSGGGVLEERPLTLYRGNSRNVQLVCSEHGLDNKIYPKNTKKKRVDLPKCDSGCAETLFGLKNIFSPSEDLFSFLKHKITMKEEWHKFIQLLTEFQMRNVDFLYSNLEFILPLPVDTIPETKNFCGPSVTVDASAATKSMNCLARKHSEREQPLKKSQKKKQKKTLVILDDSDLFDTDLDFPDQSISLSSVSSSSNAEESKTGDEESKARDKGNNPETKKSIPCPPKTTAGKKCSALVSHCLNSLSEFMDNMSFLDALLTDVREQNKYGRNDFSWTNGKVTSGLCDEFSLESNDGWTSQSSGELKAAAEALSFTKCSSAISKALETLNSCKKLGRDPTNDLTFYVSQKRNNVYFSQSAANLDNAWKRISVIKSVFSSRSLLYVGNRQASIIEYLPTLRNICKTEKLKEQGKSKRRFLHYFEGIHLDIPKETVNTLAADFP
# ELG1-Luc MMS: MMS-stimulated human ELG1 repair inhibition, confirmed; HEK293T luciferase-tagged ELG1 level, MMS stimulated; 670 tested, 53% active; shares compounds with ELG1 DNA repair; Potency, µM (titrated, usually from 46.1 µM), inactives show top-dose activity change, negative = inhibition, usual class: inhibitors; further: potency means the concentration at half of the fitted maximal effect; nearly all actives have a fitted effect of over 60% in size
# ELG1 5FU viab: confirmation of ELG1 repair inhibitors: viability with 5FU. AID 624250. Potency, µM (series often up to 46.1 µM), for inactives: at the top dose activity change, negative = viability loss, usual class: cytotoxic. 670 tested, under 10 active. shares compounds with ELG1 DNA repair. cell viability with 5-FU, ELG1-dependent repair;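 further: ELG1-luc HEK293T cells cotreated with 5-fluorouridine at 10 µM final; potency means the concentration at half of the fitted maximal effect; viability measured 16 h after compound addition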
# ELG1 MMS cell: confirmation of ELG1 repair inhibitors: viability with MMS; AID 624251; Potency, µM (doses to about 46.1 µM), inactives show at the highest dose activity change, negative = viability loss, actives largely listed as cytotoxic; Cell viability with MMS, ELG1-dependent DNA repair; shares compounds with ELG1 DNA repair; 670 tested, 33% active;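 further: ELG1-luc HEK293T cells co-treated with 10 µM MMS; potency means the concentration at half of the fitted maximal effect; viability read 16 h after compound addition; nearly all actives have a fitted effect of over 60% in size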
# Cell viab unstim: affects unstimulated cell viability, ELG1 hit counter-screen; shares compounds with ELG1 DNA repair; cell viability counter-screen, unstimulated, luminescence; Potency, µM (titrated, usually from 45.9 µM), for the others: top-dose activity change, negative = loss of viability, most hits filed as cytotoxic; 900 tested, 8% active; AID 624252;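 further: potency means the concentration at half of the fitted maximal effect; compound exposure lasted 16 hours before reading; nearly all actives have a fitted effect of over 55% in size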
# FLuc enzyme: firefly luciferase inhibition counter-screen. AID 624253. Potency, µM (top dose mostly 57.5 µM), inactives show at the top dose activity, negative = inhibition, usual class: inhibitors. shares compounds with ELG1 DNA repair. purified firefly luciferase, luminescence counter-screen. 350 tested, 10% active; further: potency means the concentration at half of the fitted maximal effect
# An asterisk follows results filed as active; ? = inconclusive; . = no result shown; [ ] = remark or other dose. Unless noted, the call rests on the fitted dose curve; in most records, active means well fitted curve in the direction sought with a large enough effect; inconclusive means small, poorly fitted or top-dose-only effect, or another doubt; inactive means no such curve, though single readings can be large; an effect the other way counts as inactive or inconclusive. Unless noted, on the % scale 0 is the no-effect control and ±100 the full control effect.
SMILES,ELG1 DNA repair,DT40 TDP1 CPT,HT1080 IDH1KD tx,TDP1 cell noCPT,HT1080NT lethal,IL-1B inflam inh,Cell viab unstim,others
CCOc1ccc2cc(C#N)c(SCC(=O)N3CCOCC3)nc2c1,?,-1%,0%,-23%,1%,-7,?,ELG1 FLuc counter=85%;FLuc enzyme=6%
COc1cc(C)c(CN2C[C@H](Sc3ccccn3)C[C@H]2C(=O)N(C)C)cc1C,.,-43%,.,?,.,.,.,
COc1cccc(NC(=O)CSc2nnc(-c3ccc(C)cc3)o2)c1,?,-6%,-2%,-19%,-8%,2,1%,
Cc1ccc2nc(-c3ccc(C)c(NC(=O)COc4ccc(Br)cc4)c3)oc2c1,.,?,.,-12%,.,.,-1%,ELG1 FLuc counter=68%;FLuc enzyme=?
COCCCNC(=O)c1ccc(N2CCCC2)c(NS(=O)(=O)c2ccc(C)cc2)c1,?,-27%,?,?,7%[9.24 µM],-5,.,
O=C(Nc1ccccc1N1CCCCC1)c1cc(S(=O)(=O)N2CCOCC2)ccc1F,-24%,?,-5%,?,-1%,-23,.,
CC1CCCCN1C(=O)CNCC1CCCO1 (stereo not drawn),-14%,11%,10%,8%,10%,0,.,
CC1(C)C(=O)N(CC(=O)Nc2ccc(OC(F)(F)F)cc2)c2ccccc21,.,-27%,.,?,.,.,.,
COc1ccc(-c2cc(C(F)F)n3ncc(C(=O)N4CCc5ccccc54)c3n2)cc1,0.52µM*,3.7µM*,2.9µM*,2.1µM*,3.3µM*,46,-11%,ELG1 FLuc counter=19%;ELG1 Luc conf=4.5µM*;ELG1-Luc MMS=?;ELG1 5FU viab=?;ELG1 MMS cell=?;FLuc enzyme=4%
O=C1c2ccccc2C2(c3ccccc3)NCCN12 (stereo not drawn),-4%,-4%,2%,-7%,15%,-9,.,
CC(OC(=O)c1ccc(O)cc1)C(=O)Nc1nc(-c2ccccc2)cs1 (stereo not drawn),?,?,-14%,?,-15%,8,.,
Cc1ccc(S(=O)(=O)NCc2ccc(C(=O)N3CCN(c4ccc([N+](=O)[O-])cc4)CC3)cc2)cc1,2.3µM*,16µM*,-5%,9.2µM*,-14%,-11,?,ELG1 Luc conf=7.9µM*;ELG1-Luc MMS=1.6µM*;ELG1 5FU viab=-8%;ELG1 MMS cell=1.8µM*
CC(=O)c1ccc(-c2[nH]c3ccccc3c2CCN2C(=O)c3ccccc3C2=O)cc1,.,?,2%,?,4%,12,.,
O=C(CSc1nnc(-c2ccc(F)cc2)o1)Nc1ccc(S(=O)(=O)N2CCCCCC2)cc1,-3%,-25%,-24%,?,-26%,11,?,ELG1 FLuc counter=-5%;FLuc enzyme=-7%
NC(=O)CC(NC(=O)c1ccccc1)c1ccc(NCc2ccc(F)c(F)c2)c([N+](=O)[O-])c1 (stereo not drawn),-6%,?,-4%,?,0%,0,.,
CC(c1ccccc1)N1CC(C(=O)N2CCCC(C(N)=O)C2)CC1=O (stereo not drawn),30%,2%,10%,-3%,6%,1,.,
COc1ccc(Cc2nc3ccc(C(=O)N(C)CCn4ccnc4)cc3o2)cc1OC,?,-9%,-4%,-14%,3%,0,.,
Nc1nonc1C(=O)N/N=C\c1cc2c(cc1Cl)OCO2,?,0%,-3%,22%,-7%,-8,.,
Cc1cccc(-c2noc(CCC(=O)N3CCN(c4cc(C)ccc4C)CC3)n2)c1,?,-22%,1%,-8%,3%,-6,0%,
Cc1ccc(S(=O)(=O)Nc2cc3c4c(c2)CCN4C(=O)CC3)cc1,?,-7%,-13%,?,0%,-1,0%,ELG1 FLuc counter=34%;FLuc enzyme=2%
O=C(Nc1ccccc1-c1nc2ccccc2[nH]1)c1ccc(N2C(=O)CCC2=O)cc1,1.8µM*,?,-1%,9.2µM*,2%,-10,-18%,ELG1 Luc conf=0.71µM*;ELG1-Luc MMS=?;ELG1 5FU viab=?;ELG1 MMS cell=4%
O=C(NC(=S)Nc1ccc(O)cc1)c1ccccc1Cl,?,-20%,-6%,3%,13%,-9,.,
CC1=CC(C)(C(Cl)(Cl)Cl)C(C)=CC1=NO (stereo not drawn),.,-13%,-7%,?,-22%,-24,.,
COc1cccc2c1C(=O)/C(=C\c1ccc(N(C)C)cc1)C2,.,?,.,11µM*,.,.,?,
NC(=O)c1ccc(NC(=O)c2ccc(COc3ccccc3Br)cc2)cc1,?,-17%,23%,-13%,13%,-9,.,
COc1ccc(C(=O)Nc2cc3c(cc2N2CCCCC2)n(C)c(=O)n3C)cc1OC,-7%,?,-22%,21µM*,-23%,-30,0%,ELG1 FLuc counter=100%;ELG1 Luc conf=?;ELG1-Luc MMS=9%;ELG1 5FU viab=?;ELG1 MMS cell=-2%;FLuc enzyme=-2%
COc1ccc(-c2cc(C(F)F)n3ncc(C(=O)Nc4ccc(C(=O)N5CCOCC5)cc4)c3n2)cc1,2.6µM*,10µM*,10%,3.3µM*,2%,?,?,ELG1 Luc conf=2.8µM*;ELG1-Luc MMS=-28%;ELG1 5FU viab=?;ELG1 MMS cell=6%
COc1ccc(-c2nc(-c3cccnc3)no2)cc1,?,?,12%,16µM*,13%,0,0%,
